# Compounds with a hit are over-represented: about 3.2% of the library has one in this group of screens.
# Tau fibril FP: tau fibrillization inhibition (FP); P10636; K18 P301L tau heparin fibrillization, Alexa594 FP, 6 h; Potency, µM (highest dose often 57.7 µM), actives largely listed as inhibitors; actives 0.39% (n = 280,000); AID 1468; further: nearly all actives have a fitted effect of over 55% in size
# Target sequence (P10636 561-689 P618L limits assumed): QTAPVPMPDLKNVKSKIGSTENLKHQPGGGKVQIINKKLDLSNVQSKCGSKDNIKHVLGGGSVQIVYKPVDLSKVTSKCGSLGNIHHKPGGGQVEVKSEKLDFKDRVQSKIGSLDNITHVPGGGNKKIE
#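 Recombinant K18 P301L […], labeled with Alexa 594 at 0.24 uM over 15 uM unlabeled; heparin inducer 20 uM final; 37 C, 6 hr; FP endpoint.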
# TRb SRC2 PPI: TRbeta-SRC2 interaction inhibition; P10828; TRbeta-SRC2 peptide binding, fluorescence polarization; receptor liganded with 1 µM T3; Potency, µM (top dose mostly 106 µM), actives largely listed as inhibitors; actives 0.065% (n = 280,000); AID 1469; further: nearly all actives have a fitted effect of over 50% in size
# Target sequence (P10828 whole entry, looked up): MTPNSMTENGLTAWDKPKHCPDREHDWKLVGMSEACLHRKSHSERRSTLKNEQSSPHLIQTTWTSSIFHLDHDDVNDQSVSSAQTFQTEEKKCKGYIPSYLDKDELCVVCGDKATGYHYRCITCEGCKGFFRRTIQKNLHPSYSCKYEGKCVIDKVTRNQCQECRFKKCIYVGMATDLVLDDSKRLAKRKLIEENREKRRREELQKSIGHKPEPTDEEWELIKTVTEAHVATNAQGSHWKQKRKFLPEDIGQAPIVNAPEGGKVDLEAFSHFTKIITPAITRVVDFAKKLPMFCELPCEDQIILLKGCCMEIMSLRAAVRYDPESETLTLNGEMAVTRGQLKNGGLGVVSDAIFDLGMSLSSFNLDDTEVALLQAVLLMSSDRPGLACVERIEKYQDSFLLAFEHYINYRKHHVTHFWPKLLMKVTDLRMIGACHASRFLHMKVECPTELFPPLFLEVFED
#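 Fluorescence polarization of 20 nM Texas Red SRC2 peptide with 0.6 uM human TRb ligand-binding domain, in Tris buffer with 1uM T3 and 5% DMSO. Incubated 5 hr ambient; normalized to unbound and bound controls.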
# Tau fluor counter: counter-screen for tau fibril formation inhibitors; tau K18 P301L Alexa594 fluorescence, heparin fibrillization; Potency, µM (series often up to 57.7 µM); actives 0.93% (n = 280,000); AID 1463; further: nearly all actives have a fitted effect of over 55% in size
#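 Human K18 P301L tau (15 uM unlabeled plus 0.24 uM Alexa 594-labeled, final) in 100 mM sodium acetate pH 7 was mixed with compound and 20 uM heparin and incubated 6 hr at 37 C.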
# Tau ThT inhib: blocks human tau fibril formation measured by thioflavin T; P10636; recombinant tau K18 P301L (four-repeat tau fragment), heparin-induced fibrillization, ThT fluorescence; Potency, µM (top dose mostly 57.4 µM), actives largely listed as inhibitors; actives 2.1% (n = 270,000); AID 1460; further: nearly all actives have a fitted effect of over 55% in size
#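 Tau K18 P301L fragment (15 uM unlabeled plus 0.24 uM Alexa 594-labeled) in 100 mM sodium acetate pH 7 with compound, fibrillization induced by 20 uM heparin for 6 hr at 37 C. Thioflavin T (30 uM) added, fluorescence read after 1 hr (ex 450, em 510 nm).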
# RGS12 GoLoco inh: RGS12 GoLoco-Gai1 interaction inhibition; AID 880; P63096; Gai1:RGS12 GoLoco peptide FP, rhodamine, 10 min; Potency, µM (highest dose often 61.6 µM), hits mostly inhibitors; actives 0.44% (n = 230,000); active means well fitted inhibition curve with a large enough effect, not every such curve was filed as active; inactive means no such curve, though single readings can be large or run the other way; further: nearly all actives have a fitted effect of over 30% in size
# TexasRed fluor: Texas Red fluorescence interference in TRb-SRC2 counter-screen; TRb/SRC2 Texas Red total fluorescence interference; actives 0.29% (n = 280,000); AID 1479; Potency, µM (titrated, usually from 106 µM); active means well fitted curve in either direction with a large enough effect; inconclusive means small, poorly fitted or top-dose-only effect
#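 Human TRb ligand-binding domain at 0.6 uM with 20 nM Texas Red SRC2 peptide in Tris buffer containing 1 uM T3 and 5% DMSO, incubated with compound 5 h at ambient temperature. Total fluorescence (555/632 nm) calculated as parallel + 2 × perpendicular.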
# A number is an active result; 0 = inactive; ? = inconclusive; - = not tested or not shown; ! = a repeat was not active; [ ] = remark or other dose. Unless noted, the call rests on the fitted dose curve; in most records, active means well fitted curve in the direction sought with a large enough effect; inconclusive means small, poorly fitted or top-dose-only effect, or another doubt; inactive means no such curve, though single readings can be large; an effect the other way counts as inactive or inconclusive.
SMILES,Tau fibril FP,TRb SRC2 PPI,Tau fluor counter,Tau ThT inhib,RGS12 GoLoco inh,TexasRed fluor
N#C/C(=C\c1ccc(N2CCOCC2)o1)C(=O)NC1CCCCC1,0,0,0,?,0,0
COc1ccc(Nc2nc(N/N=C/c3ccc(N(C)C)cc3)nc(C)c2[N+](=O)[O-])cc1,0,0,11µM[quencher],3.2µM,0,0
Cc1cccc2cc(C(c3nnnn3CC3CCCO3)N3CCc4ccccc4C3)c(=O)[nH]c12 (stereo not drawn),0,0,0,?,0,0
CC(/C=C1\SC(=S)N(NC(=O)c2ccc(O)cc2)C1=O)=C\c1ccccc1,0,0,0,0,0,0
Cc1cc(C)n(CC(O)Cn2c3ccc(Cl)cc3c3cc(Cl)ccc32)c(=O)n1 (stereo not drawn),0,0,0,0,0,0
Oc1c(C=Nc2ccccc2Cl)[nH]c2ccccc12,?,0,?,40µM,0,0
COc1cccc(C2C3=C(N=c4s/c(=C\c5cccc(O)c5)c(=O)n42)c2ccccc2CC3)c1OC (stereo not drawn),22.4µM,0,?,?,0,0
CCCc1cc(=O)[nH]c(SCC(=O)Nc2ccc([N+](=O)[O-])cc2C#N)n1,0,0,?,14µM,0,0
CCc1nnc(SCc2cccc(Cl)c2)c2cc3sccc3n12,0,0,0,?,-,25.1µM[quencher]
CCC(C(=O)OCC(=O)Nc1cc(Cl)cc(Cl)c1)c1ccccc1 (stereo not drawn),32µM,0,?,0,0,0
Cc1cc2nc3[nH]c4c(Cl)cc(Cl)cc4c3nc2cc1C,-,-,-,-,0[14.2 µM],-
CSc1nsc(/C=C/Nc2ccc(C(=O)O)cc2)c1C#N,0,0,0,?,0,0
CCn1cc(C(=O)OCC(=O)Nc2cccc(C(C)=O)c2)c(=O)c2ccc(C)nc21,0,0,0,0,-,0
CCCCC1=CC2=C(OC(C)=O)C(=O)C(C)(OC(=O)C3CCCC3)C(=O)C2=CO1 (stereo not drawn),?,0,?,28µM,0,0
Cc1cc(Nc2cccc(Cl)c2)nc2ccc(NC(=O)c3cccc(N(C)C)c3)cc12,0,0,4.5µM[quencher],?,-,0
Cc1[nH][nH]c(=O)c1C(c1ccc(-c2ccc(C(=O)O)cc2)o1)c1c(C)[nH][nH]c1=O,?,0,0,11µM,0,0
O=c1cc(-c2ccc(O)c(-c3c(O)cc(O)c4c(=O)cc(-c5ccc(O)cc5)oc34)c2)oc2cc(O)cc(O)c12,?,?,?,14µM,0,0
COc1cccc(-c2cn3nc4c(nc3n2)CCCC4)c1,?,0,0,14µM,0,0
Cc1ccc(/C=N/Nc2nc3ccccc3[nH]2)s1,?,0,?,7.9µM,0,0
CCOc1ccc(CNC(=O)Cn2nc(C)c3nn(-c4ccc(Cl)cc4)c(C)c3c2=O)cc1OC,?,0,0,?,-,0
N#Cc1c(NC(=O)c2ccccc2Cl)n(Cc2ccccc2)c2nc3ccccc3nc12,?,?,0,14µM,0,0
C=CCn1c(P(=O)(O)c2ccccc2)nc2ccccc21,0,0,0,0,5.6µM,0
O=c1c(C(c2ccc(Cl)cc2)c2c(O)nc3n(c2=O)CCS3)c(O)nc2n1CCS2,?,0,0,?,0,0
COC(=O)C1C(O)C(C)C(O)C(C)(O)/C=C\C=C(/C)C(=O)Nc2c(C)c(OC(C)=O)c3c(c2O)C(=O)C(C)=C2OCOC(=C23)/C(C)=C/C(C)(O)C(O)C(C)C1O (stereo not drawn),?,0,3.98µM[quencher],-,0,0
O=S(=O)(O)c1ccc(N=Nc2c(O)ccc3cc(S(=O)(=O)O)ccc23)cc1,-,0,-,-,-,?
SMILES,Tau fibril FP,TRb SRC2 PPI,Tau fluor counter,Tau ThT inhib,RGS12 GoLoco inh,TexasRed fluor
CN1CCN(C(=S)c2ccc(-c3cccc(Cl)c3Cl)o2)CC1,0,0,0,14µM,0,0
O=C1CC[C@@H](C(=O)N[C@@H](Cc2cnc[nH]2)C(=O)N[C@@H](Cc2c[nH]c3ccccc23)C(=O)N[C@@H](CO)C(=O)N[C@@H](Cc2ccc(O)cc2)C(=O)O)N1,-,0,-,-,-,0
COc1cc(C2CC(=O)N(c3ccc(C)cc3)C(=O)C2)cc(OC)c1OC,0,0,0,-,0,0
CCC(CC)c1nnc(NC(=O)c2ccc(N3CCCCC3)c([N+](=O)[O-])c2)s1,0,0,0,0,0,0
CC1=C(CCC(=O)O)c2cc3nc(cc4[nH]c(cc5[nH]c(cc1n2)c(C)c5C(C)O)c(C)c4C(C)O)C(C)=C3CCC(=O)O (stereo not drawn),?,35.5µM,0,?,12.6µM,44.7µM[fluorescent]
Cn1c(=O)c2c(nc(NCCc3ccccc3)n2Cc2cccc(Br)c2)n(C)c1=O,?,0,?,0,-,0
CCN(CCO)c1ccc(NC(=S)Nc2cccc(S(=O)(=O)N(C)C)c2)cc1,?,?,?,14µM,0,0
CC(C)c1ccc(Nc2c([N+](=O)[O-])c(=O)n(C)c3ccccc23)cc1,0,0,0,0,0,0
Oc1ccc(/C=N/Nc2ccnc3cc(Cl)ccc23)cc1O,0,0,16µM[quencher],10µM,0,0
Cc1cc(Nc2ccccc2)n(-c2nc3ccccc3[nH]2)n1,0,0,25µM[quencher],?,0,0
Nn1c(Nc2ccccc2)nc2sc3c(c2c1=O)CCC3,0,0,28.2µM[quencher],20µM,0,0
Fc1ccc(C2=NC(c3cccc(C(F)(F)F)c3)=Nc3ccccc3N2)cc1,0,0,0,0,-,0
N#CC1=C(N)NC(SCc2ccc(F)cc2)=C(C#N)C12CCCCC2,?,0,18µM[quencher],0,0,0
C/C(=N\NC(=O)CC#N)c1cc2ccccc2oc1=O,0,0,0,0,0,0
CC(=O)N1CCN(c2ccc(NC(=S)NC(=O)COc3ccc(C(C)(C)C)cc3)cc2)CC1,0,0,0,3.98µM,0,0
N#Cc1c(N)oc(-c2ccc3c(c2)OCO3)c1-c1ccc2c(c1)OCO2,0,0,28µM[quencher],?,0,0
COc1ccc(C2=Nn3c(nnc3-c3ccc(OC)c(OC)c3)SC2)c(OC)c1,-,0,-,-,-,0
O=C(O)CSc1c2c(nc3cc(C(=O)NCCN4CCOCC4)ccc13)CCC2,0,0,0,0,0,50µM[fluorescent]
